# The list is not random: actives were taken first. Their share in the collection is about 5.5%.
# RORg inh: inhibitors of mouse ROR gamma transcriptional activity. Potency, µM (series often up to 53.6 µM), without a hit: top-dose activity change, negative = inhibition, hits mostly inhibitors. Drosophila S2 Gal4-RORgamma UAS-luciferase reporter, 20 h. 310,000 tested, 5.4% active. P51450; also: potency is read from the fitted curve at half-maximal effect; % is scaled to controls: 0 for no effect and ±100 for the full control effect; nearly all actives have a fitted effect of over 60% in size
#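 Luminescence from a UAS-regulated Photinus luciferase reporter in stably transfected Drosophila Schneider cells is measured; decreased signal marks ROR gamma inhibition. Fusion expression is induced by 700 uM copper sulfate for 20 hr.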
# CBFb RUNX1 block: CBF-beta/RUNX1 interaction disruption; Q01196+Q13951; Potency, µM (doses to about 59.8 µM), inactives show at the highest dose activity, negative = inhibition, hits mostly inhibitors; 230,000 tested, under 10 active; AID 1477; AlphaScreen CBFb-His/RUNX1-biotin binding, biochemical; also: % of control where 0% means no effect
#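 AlphaScreen proximity signal reports loss of binding between His-tagged CBF-beta and biotin-labelled RUNX1, each at 30 nM. Proteins are pre-associated for 20 minutes, compounds added for 15 minutes, then beads for 90 minutes, all at ambient temperature.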
# MBNL1 CUG block: blocks human MBNL1 binding to CUG repeat RNA; Q9NR56; TR-FRET MBNL1-His/biotin-(CUG)12 binding, 665/545 ratio; Potency, µM (highest dose often 57.5 µM), without a hit: at the top dose activity change, negative = inhibition, actives largely listed as inhibitors; 280,000 tested, 0.036% active; active = well fitted inhibition curve with a large enough effect in the signal ratio, with a control signal flat, not every such curve was filed as active; inconclusive = small, poorly fitted or top-dose-only effect, or effect the other way, or a change in a side signal; inactive = no such curve, though single readings can be large or run the other way; the % refers to the signal ratio; also: potency is read from the fitted curve at half-maximal effect; % is scaled to controls: 0 for no effect and ±100 for the full control effect
#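 Compounds (final 92 nM to 58 uM) are added to His-tagged MBNL1 and biotin-(CUG)12, then terbium anti-His antibody and streptavidin-XL665 (5 nM final). After 60 min at room temperature, the 665/545 nm ratio is read.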
# CtBP-E1A blk: CtBP/E1A binding inhibition; AlphaScreen GST-E1A/His-CtBP binding, 1536-well; stronger effect = lower value; activity change, % (test concentration not listed); 340,000 tested, 0.49% active; in the data active = activity change below about -65%; inconclusive = mostly about -30% to -63%; also: % is scaled to controls: 0 for no effect and ±100 for the full control effect
#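 Steps: dispense buffer (Tris pH 8.0, NaCl 300 mM, TCEP 1 mM, BSA, Tween 20); add 5X protein mix (GST-E1A, His-CtBP, 125 nM each); pin 23 nL compound; 2 h at 37 °C, dark; add 5X beads (50 ug/mL); 1 h; read.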
# Six1-Eya2 inh: inhibitors of human Six1/Eya2 interaction; activity change, % (no concentration beside the values); 360,000 tested, 0.56% active; AID 651725; AlphaScreen GST-Six1/His-Eya2 binding, biochemical; stronger effect = lower value; in the data active = activity change below about -65%; inconclusive = mostly about -30% to -63%; also: % is scaled to controls: 0 for no effect and ±100 for the full control effect
# Target sequence (O00167 whole entry, looked up): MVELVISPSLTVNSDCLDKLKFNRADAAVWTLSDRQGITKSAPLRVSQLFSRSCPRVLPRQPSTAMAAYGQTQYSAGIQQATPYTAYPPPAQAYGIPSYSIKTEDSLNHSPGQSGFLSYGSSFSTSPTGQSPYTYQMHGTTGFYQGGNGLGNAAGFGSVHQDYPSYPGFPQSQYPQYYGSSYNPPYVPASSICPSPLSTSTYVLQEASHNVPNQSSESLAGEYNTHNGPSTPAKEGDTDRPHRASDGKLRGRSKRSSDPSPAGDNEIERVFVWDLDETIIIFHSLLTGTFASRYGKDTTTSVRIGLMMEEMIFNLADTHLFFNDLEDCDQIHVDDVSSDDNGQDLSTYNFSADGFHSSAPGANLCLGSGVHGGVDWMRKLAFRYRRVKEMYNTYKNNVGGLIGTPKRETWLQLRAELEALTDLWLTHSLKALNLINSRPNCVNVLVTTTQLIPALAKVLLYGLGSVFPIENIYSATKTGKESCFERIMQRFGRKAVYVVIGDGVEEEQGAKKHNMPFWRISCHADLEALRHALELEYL
# Target sequence (Q15475 whole entry, looked up): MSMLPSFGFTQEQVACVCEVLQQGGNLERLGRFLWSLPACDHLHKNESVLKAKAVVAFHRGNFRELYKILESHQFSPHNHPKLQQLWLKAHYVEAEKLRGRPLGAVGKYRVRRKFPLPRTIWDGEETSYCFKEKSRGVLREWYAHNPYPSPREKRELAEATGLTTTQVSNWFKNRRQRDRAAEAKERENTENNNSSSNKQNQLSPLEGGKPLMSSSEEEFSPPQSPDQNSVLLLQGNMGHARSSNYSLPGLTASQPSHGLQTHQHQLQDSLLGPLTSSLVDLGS
#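 AlphaScreen luminescence read after one hour at 37 °C in darkness. Pin-transferred compounds met GST-Six1 and His-Eya2 protein (5X stock 250 nM/500 nM) plus glutathione donor and Ni-chelate acceptor beads (5X, 50 ug/mL).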
# Gal4-VP16 FLuc: counter-screen for ROR gamma inhibitors: Gal4-VP16 reporter. Drosophila S2 Gal4-VP16 UAS-luciferase, luminescence, 20 h. 310,000 tested, 3.5% active. Potency, µM (titrated, usually from 53.6 µM), inactives show top-dose activity, negative = inhibition, most hits filed as inhibitors;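 also: Gal4-VP16 expression switched on by copper sulfate through the metallothionein promoter; potency is read from the fitted curve at half-maximal effect; % is scaled to controls: 0 for no effect and ±100 for the full control effect; nearly all actives have a fitted effect of over 50% in size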
# Starred values were filed as active, the others as inactive; u = inconclusive; x = no result given; [ ] = remark or other dose. Unless noted, calls follow the shape of the dose curve; as a rule, active = well fitted curve in the direction sought with a large enough effect; inconclusive = small, poorly fitted or top-dose-only effect, or another doubt; inactive = no such curve, though single readings can be large; an effect the other way counts as inactive or inconclusive.
SMILES,RORg inh,CBFb RUNX1 block,MBNL1 CUG block,CtBP-E1A blk,Six1-Eya2 inh,Gal4-VP16 FLuc
CCC(=O)c1ccc(OCC(=O)OCC(=O)c2cc(C)n(C)c2C)cc1,0.89µM*,x,-5%,-2,-7,1.3µM*
CCOc1ccc(C(=O)Nc2ncn[nH]2)cc1,-27%,x,0%,x,2,0%
COc1ccc(N2CCN(C(=O)COC(=O)c3oc4ccc(OC)cc4c3C)CC2)cc1,x,x,x,-23,u,x
Cc1nc2c(O)cccc2cc1CO,10µM*,9%,9%,x,-6,u
S=C(NCCN1CCOCC1)N/N=C/c1c2ccccc2cc2ccccc12,u,3%,u,0,-4,u
CCOC(=O)C1(CCc2ccccc2)CCN(C(=O)[C@@H]2C[C@@H](C)NC(=S)N2)CC1,11µM*,10%,12%,0,6,u
O=C(NC(=S)NCc1ccccc1)c1ccccc1F,10µM*,10%,8%,9,20,u
Cc1ccc(NC(=O)NC(=S)NC(=O)c2ccccc2)cc1,2.5µM*,3%,-3%,-11,8,u
O=C(CCCN1C(=O)/C(=C/c2ccccc2)SC1=S)Nc1ccccc1O,4.5µM*,-19%,7%,-24,-12,u
Cc1ccc(N2CC(C(=O)OCC(=O)c3ccc(C)c([N+](=O)[O-])c3)CC2=O)cc1 (stereo unspecified),x,x,x,2,2,x
COc1ccc(/C=N/Nc2nncc3ccccc23)c(OC)c1,4.5µM*,-18%,19%,-12,-19,22µM*
O=C(O)c1ccc(NC(=S)NC(=O)c2ccc(-c3ccccc3)cc2)cc1,13%,-4%,-11%,1,-9,1%
CCCC(=O)N(C1CC(C)C(C#N)(C#N)C1(C#N)C#N)N(C)C (stereo unspecified),33%,10%,-5%,-4,-29,0%
Cc1nc2ccccc2n1/N=C/c1ccc([N+](=O)[O-])s1,-51%,1%,u,4,3,6.3µM*
COc1ccc(/C=C2\SC(=S)N(CCCC(=O)Nc3ccc(O)cc3)C2=O)cc1,1.4µM*,u,u,-24,-19,1µM*
CCCCNC(=S)NC1CCCC1,10µM*,4%,u,8,9,18µM*
Cc1ccc2nc(SCC(=O)Nc3ccc4c(c3)CCC4)[nH]c2c1,u,0%,-19%,-7,-3,11µM*
Cc1ccc(C(=O)OCC(=O)c2cc(C)n(CC3CCCO3)c2C)cc1 (stereo unspecified),u,-18%,0%,-1,-16,3%[10 µM]
O=C1CCN(CCc2ccccc2)CCN1CCO,-14%,x,-5%,8,0,9%
O=C(Nc1ccccc1)C(c1ccccc1)c1ccccc1,-20%,x,-8%,5,13,-14%
Cc1ccc2c(Cl)c(C)c(N3CCCCC3)nc2n1,4µM*,9%,2%,12,3,u
CCC1(c2ccccc2)SC(=O)NC1=O (stereo unspecified),x,x,x,-4,14,x
N#Cc1ccc(C(=O)NC2CCCCCCC2)cc1,-36%,x,-3%,4,0,0%
O=C(NC(=S)NCCc1ccc(Cl)cc1)c1ccco1,8.9µM*,2%,6%,8,3,u
Cc1ccc(C(=O)N(Cc2ccc3c(c2)OCO3)Cc2nc3ccccc3c(=O)[nH]2)cc1,u,-5%,8%,2,-2,0%
SMILES,RORg inh,CBFb RUNX1 block,MBNL1 CUG block,CtBP-E1A blk,Six1-Eya2 inh,Gal4-VP16 FLuc
CO[C@H]1COC(=O)C/C=C\[C@H](C)COC(=O)[C@@H](C)NC(=O)C/C=C\[C@@H]1C,19%[10 µM],-3%[13.1 µM],x,x,x,-4%[10 µM]
COc1cccc(-n2nnnc2SCC(=O)N2CCCc3ccccc32)c1,20µM*,10%,-7%,3,-7,u
COc1ccccc1NC(=S)N(c1ccccc1)C(C)C,u,11%,-6%,5,-4,-5%
O=C(NNc1c2ccccc2nc2ccccc12)c1ccccc1O,18%,u,x,-73*,u,-25%
CN(C)Cc1c(-c2ccc(Cl)cc2)nc2ccccn12,-41%,-6%,-5%,1,4,u
CCc1nc(N2CCCCC2C(=O)O)c2oc3ccccc3c2n1 (stereo unspecified),22%,1%,x,9,10,3%
O=C(CN1C(=O)C(=O)N(C2CCCC2)C1=O)Nc1ccc(OC(F)F)cc1,x,x,x,9,3,x
O=C(CC(c1ccco1)S(=O)(=O)c1ccccc1)c1ccc(F)cc1 (stereo unspecified),2.5µM*,3%,8%,-4,-2,11µM*
Cc1ccc(S(=O)(=O)NCCS(=O)(=O)N2CCN(c3ccc(F)cc3)CC2)cc1,x,x,x,-3,1,x
c1ccc2c(c1)CN1C(=N2)COc2ccccc2C1c1nc2ccccc2[nH]1 (stereo unspecified),x,x,x,7,1,x
COC(=O)CSc1nnc([C@H](CC(C)C)NC(=O)OC(C)(C)C)o1,-8%,4%,-3%,12,2,-2%
COc1cccc(Nc2ncc3nc(C)c(=O)n(C4CC4)c3n2)c1,20%,x,x,x,x,23%
O=C(CNC(=O)C(c1ccccc1)c1ccccc1)N/N=C/c1ccc(O)cc1O,-33%,-14%,-4%,-18,u,-9%
O=C(Oc1ccc(Br)cc1C(=S)N1CCCC1)c1ccccc1F,-1%,-2%,x,4,-26,-4%
COC(=O)c1ccc(CNC(=O)/C=C/[C@H]2O[C@@H](n3cc(C)c(=O)[nH]c3=O)C[C@@H]2O)cc1,x,x,x,0,16,x
Cc1ccc2c(c1)nnn2C1CCN(CC(=O)NNC(=O)c2ccco2)CC1,-13%,-8%,-4%,7,1,-3%
Cc1ccc(Cl)cc1NC(=O)Nc1cccs1,14µM*,-6%,-3%,3,-4,-13%
Cc1cccc(Nc2nnc(SCC(O)=C(C#N)c3nc4ccccc4[nH]3)s2)c1,x,x,x,-25,-24,x
Cc1nn(-c2ccccc2)c(N2CCCC2)c1/C=N/NC(=S)Nc1ccc(F)cc1,x,x,x,-6,-13,x
CCn1c2ccccc2c2cc(NC(=O)CSc3nnc(-c4cccc(F)c4)o3)ccc21,-5%,-2%,46%,-3,6,9%
Cc1ccc(Cn2c(=N)n(CC(=O)c3ccccc3)c3ccccc32)cc1,13µM*,4%,3%,-11,6,14µM*
Cc1ccc(C(=O)Nc2ncc(Cc3ccccc3)s2)o1,11µM*,-2%,-3%,-4,-5,u
CC(C)c1ccccc1NC(=S)NN(Cc1ccccc1)c1ccccc1,2.2µM*,-12%,7%,-12,-17,u
CC(C)[C@@H]1Cc2[nH]c(=O)[nH]c(=O)c2[C@H](c2ccc(F)cc2)O1,x,x,x,0,1,x

# High-throughput results as filed in PubChem BioAssay.
